Assay results published in PubChem BioAssay (NCATS).
Results filed as inconclusive are left out. Active and inactive are the calls of the source. Calls follow the shape of the dose curve; as a rule, active = well fitted cell-killing curve with a large enough effect; inconclusive = small, poorly fitted or top-dose-only effect, or effect the other way; inactive = flat fitted curve, though single readings scatter.

Assays:
Experiment in all cases: Primary qHTS to identify gynecologic anti-cancer compounds using libraries of approved drugs and bioactive compounds (AID 1345084); also: nearly all actives have a fitted effect of over 55% in size
C33A = settings: Gynecologic cancer cell panel viability, ATPlite luminescence, 48 h; series mostly up to 57.5 µM
Summary of the method: (§1)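 ATP-based viability (ATPlite), 1,000 cells/well, 16 h pre-incubation, 48 h compound at 37 C, 5% CO2, 15 min RT before read.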

CAOV3 = settings: Gynecologic cancer cell panel viability, ATPlite luminescence, 48 h; series mostly up to 57.5 µM
Summary of the method: as §1

CASKI = settings: Gynecologic cancer cell panel viability, ATPlite luminescence, 48 h; series mostly up to 57.5 µM
Summary of the method: as §1

Es-2 = settings: Gynecologic cancer cell panel viability, ATPlite luminescence, 48 h; series mostly up to 57.5 µM
Summary of the method: as §1

HeLa = settings: Gynecologic cancer cell panel viability, ATPlite luminescence, 48 h; series mostly up to 57.5 µM
Summary of the method: as §1

Hek293T = settings: Gynecologic cancer cell panel viability, ATPlite luminescence, 48 h, control line for the selectivity index; series mostly up to 57.5 µM
Summary of the method: as §1
% is scaled to controls: 0 for no effect and ±100 for the full control effect.

O=C(/C=C/c1ccc(O)c(O)c1)OCc1ccccc1O[C@@H]1O[C@H](CO)[C@@H](O)[C@H](O)[C@H]1O
inactive: Potency (C33A) | Potency (CAOV3) | Potency (CASKI) | Potency (Es-2) | Potency (HeLa) | Potency (Hek293T)

CC(C)CC(=O)OC[C@H]1O[C@@](COC(=O)CC(C)C)(O[C@H]2O[C@H](CO)[C@@H](O)[C@H](O)[C@H]2OC(=O)CC(C)C)[C@@H](OC(=O)CC(C)C)[C@@H]1O
inactive: Potency (C33A) | Potency (CAOV3) | Potency (CASKI) | Potency (Es-2) | Potency (HeLa) | Potency (Hek293T)

CCOc1nc2cccc(C(=O)O)c2n1Cc1ccc(-c2ccccc2-c2noc(=O)[nH]2)cc1
inactive: Potency (C33A) | Potency (CAOV3) | Potency (CASKI) | Potency (Es-2) | Potency (HeLa) | Potency (Hek293T)

CC(C)(O)C1CCC2(C)C3C(O)C4C(C13)C42CO (centres undefined)
inactive: Potency (C33A) | Potency (CAOV3) | Potency (CASKI) | Potency (Es-2) | Potency (HeLa) | Potency (Hek293T)

COc1ccccc1CC(C(=O)O)N(C)C(=O)c1ccccc1 (centres undefined)
inactive: Potency (C33A) | Potency (CAOV3) | Potency (CASKI) | Potency (Es-2) | Potency (HeLa) | Potency (Hek293T)

CN1C(=O)c2ccccc2NC(=O)[C@]12O[C@@H]2c1cccc(O)c1
inactive: Potency (C33A) | Potency (CAOV3) | Potency (CASKI) | Potency (Es-2) | Potency (HeLa) | Potency (Hek293T)

CC1(C)CC[C@]2(C(=O)O)CC[C@]3(C)C(=CCC4[C@@]5(C)C[C@@H](O)[C@H](O)C(C)(C)C5CC[C@]43C)[C@@H]2[C@@H]1O (some centres undefined)
inactive: Potency (C33A) | Potency (CAOV3) | Potency (CASKI) | Potency (Es-2) | Potency (HeLa) | Potency (Hek293T)

CC(=O)c1c(O)cc2cccc3c2c1CC(C)(O)O3 (centres undefined)
inactive: Potency (C33A) | Potency (CAOV3) | Potency (CASKI) | Potency (Es-2) | Potency (HeLa) | Potency (Hek293T)

O=C1NC(Cc2ccc(O)cc2)C(=O)N2CCCC12 (centres undefined)
inactive: Potency (C33A) | Potency (CAOV3) | Potency (CASKI) | Potency (Es-2) | Potency (HeLa) | Potency (Hek293T)

C[C@@H]1O[C@@H](O[C@@H]2[C@@H](O)[C@H](O[C@@H]3[C@@H](O)[C@@H](O)[C@H](O[C@H]4[C@H](OC(=O)[C@]56CCC(C)(C)C[C@H]5C5=CCC7[C@@]8(C)C[C@H](O)[C@H](O[C@@H]9O[C@H](C(=O)O)[C@@H](O)[C@H](O)[C@H]9O)[C@@](C)(CO)C8[C@H](O)C[C@@]7(C)[C@]5(C)CC6)OC[C@H](O)[C@@H]4O)O[C@H]3C)OC[C@H]2O)[C@H](O)[C@H](O)[C@H]1O (some centres undefined)
inactive: activity change, negative = cytotoxicity (C33A) -3.84% [at 6.55 µM] | activity change, negative = cytotoxicity (CAOV3) 1.69% [at 6.55 µM] | activity change, negative = cytotoxicity (CASKI) -21.9% [at 6.55 µM] | activity change, negative = cytotoxicity (Es-2) 7.07% [at 6.55 µM] | activity change, negative = cytotoxicity (HeLa) 9.33% [at 6.55 µM] | activity change, negative = cytotoxicity (Hek293T) -1.15% [at 6.55 µM]

C[C@@H]1O[C@@H](O[C@H]2[C@H](O[C@H]3CC[C@@]4(C)C(CC[C@]5(C)C4CC=C4C6CC(C)(C)CC[C@]6(C(=O)O[C@@H]6O[C@H](CO[C@@H]7O[C@H](CO)[C@@H](O[C@@H]8O[C@@H](C)[C@H](O)[C@@H](O)[C@H]8O)[C@H](O)[C@H]7O)[C@@H](O)[C@H](O)[C@H]6O)CC[C@]45C)[C@]3(C)CO)OC[C@H](O)[C@@H]2O)[C@H](O)[C@H](O)[C@H]1O (some centres undefined)
inactive: activity change, negative = cytotoxicity (C33A) -8.84% [at 6.55 µM] | activity change, negative = cytotoxicity (CAOV3) 1.96% [at 6.55 µM] | activity change, negative = cytotoxicity (CASKI) -8.63% [at 6.55 µM] | activity change, negative = cytotoxicity (Es-2) 23.6% [at 6.55 µM] | activity change, negative = cytotoxicity (HeLa) -1.03% [at 6.55 µM] | activity change, negative = cytotoxicity (Hek293T) -5.22% [at 6.55 µM]

O=C(CCO[C@@H]1O[C@H](CO)[C@@H](O)[C@H](O)[C@H]1O)c1ccc(O)cc1
inactive: Potency (C33A) | Potency (CAOV3) | Potency (CASKI) | Potency (Es-2) | Potency (HeLa) | Potency (Hek293T)

C[C@@H]1CC[C@H]2C(C)(C)[C@H](O)[C@H](O)C[C@]2(C)[C@@]12Cc1c(O)cc3c(c1O2)CNC3=O
inactive: Potency (C33A) | Potency (CAOV3) | Potency (CASKI) | Potency (Es-2) | Potency (HeLa) | Potency (Hek293T)

C=C1C2=CC(O)C(C)C1(C)CC/C(C)=C/CCC1(C)OC1C2=O (centres undefined)
inactive: Potency (C33A) | Potency (CAOV3) | Potency (CASKI) | Potency (Es-2) | Potency (HeLa) | Potency (Hek293T)

C[C@@H]1O[C@@H](O[C@H]2[C@H](O)[C@@H](O)[C@H](OC[C@H]3O[C@@H](OC(=O)[C@]45CCC(C)(C)C[C@H]4C4=CCC6[C@@]7(C)C[C@H](O)[C@H](O[C@@H]8O[C@H](CO)[C@@H](O)[C@H](O)[C@H]8O)[C@@](C)(C(=O)O)C7CC[C@@]6(C)[C@]4(C)CC5)[C@H](O[C@@H]4O[C@H](CO)[C@@H](O)[C@H](O)[C@H]4O)[C@@H](O)[C@@H]3O)O[C@@H]2CO)[C@H](O)[C@H](O)[C@H]1O (some centres undefined)
inactive: activity change, negative = cytotoxicity (C33A) 4.28% [at 6.55 µM] | activity change, negative = cytotoxicity (CAOV3) 11.2% [at 6.55 µM] | activity change, negative = cytotoxicity (CASKI) 9.67% [at 6.55 µM] | activity change, negative = cytotoxicity (Es-2) 9.17% [at 6.55 µM] | activity change, negative = cytotoxicity (HeLa) 0.162% [at 6.55 µM] | activity change, negative = cytotoxicity (Hek293T) 3.11% [at 6.55 µM]

C/C=C/C=C/C=C/C(=O)O[C@@H]1[C@@H](OC)C2=C(C(=O)N(C(C)C(=O)O)C2)[C@@]2(C)CCCC(C)(C)[C@H]12 (some centres undefined)
inactive: Potency (C33A) | Potency (CAOV3) | Potency (CASKI) | Potency (Es-2) | Potency (HeLa) | Potency (Hek293T)

CNC(=O)O[C@H]1COc2ccc(N3CCN(C4COC4)CC3)cc2[C@@H]1NC(=O)c1ccc(F)cc1
inactive: Potency (C33A) | Potency (CAOV3) | Potency (CASKI) | Potency (Es-2) | Potency (HeLa) | Potency (Hek293T)

CC(C)=CCC/C(C)=C/CC/C(C)=C/CC[C@]1(C)CCc2cc(O)cc(C)c2O1
inactive: Potency (C33A) | Potency (CAOV3) | Potency (CASKI) | Potency (Es-2) | Potency (HeLa) | Potency (Hek293T)

CC1=CC(=O)C2C(C)(C)CCCC2(C)C12CCC1(COC(=O)C1)O2 (centres undefined)
inactive: Potency (C33A) | Potency (CAOV3) | Potency (CASKI) | Potency (Es-2) | Potency (HeLa) | Potency (Hek293T)
